In PubChem BioAssay (NCI) one finds growth inhibition data, which are given here for nine compounds.

This is part of a sample that, as a whole, favours compounds with a hit. Of some 79,000 tested, about 15% had one in any assay. A number with no mark means an inactive call. The source made the active and inactive calls. Cut-off read from the data, not from the text of the source: active = growth inhibition above about 70%; inactive = the rest.

A short description of assay [1]: NCI Yeast Anticancer Drug Screen. Data for the rad50 strain (AID 155).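 Note: 0% = growth of vehicle-only cultures of the same strain.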 Particulars: S. cerevisiae rad50 strain growth inhibition, hits give high values. In a few lines: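 A DNA repair-deficient yeast mutant serves as the test organism; compound-induced growth inhibition is calculated against vehicle-treated cells.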
Assay [2] can be described thus: NCI Yeast Anticancer Drug Screen. Data for the mec2-1 strain (AID 157). Particulars: S. cerevisiae mec2-1 strain, hits give high values. The procedure, abridged:
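Growth inhibition is read against vehicle-treated controls after compound exposure of the mec2-1 yeast strain, which is defective in DNA damage repair or cell cycle control.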

Assay [3] can be described thus: NCI Yeast Anticancer Drug Screen. Data for the sgs1 mgt1 strain (AID 161).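 Note: 0% = growth of cultures given vehicle only.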 The settings on record: S. cerevisiae sgs1 mgt1 strain, hits give high values. The procedure, abridged: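 Percent growth inhibition was derived by comparing compound-exposed mutant yeast with vehicle-exposed cultures. The strain carries alterations in DNA damage repair.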
The nature of assay [4]: NCI Yeast Anticancer Drug Screen. Data for the cln2 rad14 strain (AID 165).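 Note: 0% = growth equal to vehicle treated cultures.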 Particulars: S. cerevisiae cln2 rad14 strain, hits give high values. The procedure, abridged:
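Growth inhibition, relative to vehicle-treated controls, is the read-out. The test organism is a yeast strain with defined genetic alterations, cln2 rad14.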

Assay [5] can be described thus: NCI Yeast Anticancer Drug Screen. Data for the bub3 strain (AID 167). Particulars: S. cerevisiae bub3 mutant strain, hits give high values. The procedure, abridged:
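Inhibition values come from growth of compound-treated mutant yeast normalised to vehicle-treated controls.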

Assay [6] in a line: NCI Yeast Anticancer Drug Screen. Data for the mlh1 rad18 strain (AID 175). Particulars: S. cerevisiae mlh1 rad18 strain growth inhibition, hits give high values. In a few lines: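 Cells of a genetically altered yeast strain, deficient in DNA damage repair, were treated with compound. Their growth was then compared with that of vehicle-treated cultures to give inhibition.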
[7] abbreviates: at 5.0 µM (retest, dose inferred, filed as 0.5).
Where [8] appears, read: at 50.0 µM (retest, dose inferred, filed as 5.0).

With `OC1CCN(c2c3ccccc3nc3ccccc23)CC1`, the growth inhibition in assay [1] (setting [7]) was 21%; in assay [1] (setting [8]) it was 85% (active); in assay [1] (at 50.0 µM), 12.2%; in assay [2] (setting [7]) it was 7%; in assay [2] (setting [8]), 67%; in assay [2] (at 50.0 µM) it was 11.4%. Further, the growth inhibition is 32% in assay [3] (setting [7]); 94% (active) in assay [3] (setting [8]); 2.65% in assay [3] (at 50.0 µM); 24% in assay [4] (setting [7]); 23% in assay [4] (setting [8]); 37.4% in assay [4] (at 50.0 µM). For the same compound, the growth inhibition is 1% in assay [5] (setting [7]); 19% in assay [5] (setting [8]); 5.55% in assay [5] (at 50.0 µM); 8% in assay [6] (setting [7]); 81% (active) in assay [6] (setting [8]); 15% in assay [6] (at 50.0 µM).
Turning to `CCC(CC)=NNc1ccc([N+](=O)[O-])cc1`, the growth inhibition in assay [1] (setting [7]) was 7%; in assay [1] (setting [8]) it was 96% (active); in assay [1] (at 50.0 µM), 98.4% (active); in assay [2] (setting [7]), 15%; in assay [2] (setting [8]), 95% (active); in assay [2] (at 50.0 µM), 97.7% (active). The growth inhibition in assay [3] (setting [7]) was 8%; in assay [3] (setting [8]), 97% (active); in assay [3] (at 50.0 µM), 97.8% (active); in assay [4] (setting [7]), 10%; in assay [4] (setting [8]), 94% (active); in assay [4] (at 50.0 µM), 95.3% (active). Besides, the growth inhibition in assay [5] (setting [7]) was 4%; in assay [5] (setting [8]) it was 42%; in assay [5] (at 50.0 µM), 97.9% (active); in assay [6] (setting [7]), 11%; in assay [6] (setting [8]), 97% (active); in assay [6] (at 50.0 µM), 97.2% (active).
As to `O=C1/C(=C/c2ccc(Cl)cc2)CSC/C1=C\c1ccc(Cl)cc1`, the growth inhibition in assay [1] (setting [7]) was 23%; in assay [1] (setting [8]) it was 37%; in assay [1] (at 50.0 µM), 2.35%; in assay [2] (setting [7]), 12%; in assay [2] (setting [8]) it was 37%; in assay [2] (at 50.0 µM), 4%. Also, the growth inhibition was 19% in assay [3] (setting [7]); 53% in assay [3] (setting [8]); 9.35% in assay [3] (at 50.0 µM); 18% in assay [4] (setting [7]); 34% in assay [4] (setting [8]); -2.2% in assay [4] (at 50.0 µM). Besides, the growth inhibition was 25% in assay [5] (setting [7]); 62% in assay [5] (setting [8]); 5.55% in assay [5] (at 50.0 µM); 16% in assay [6] (setting [7]); 42% in assay [6] (setting [8]); -9.1% in assay [6] (at 50.0 µM).
Take `CCOc1ccc2nc(NC(=O)c3c/c(=N\NC(=O)C[N+](C)(C)C)c4ccc(O)cc4o3)sc2c1`: the growth inhibition in assay [1] (setting [7]) was 57%; in assay [1] (setting [8]), 64%; in assay [1] (at 50.0 µM), 99.3% (active); in assay [2] (setting [7]), 28%; in assay [2] (setting [8]), 53%; in assay [2] (at 50.0 µM) it was 99.6% (active). Moreover, the growth inhibition in assay [3] (setting [7]) is 33%; in assay [3] (setting [8]), 65%; in assay [3] (at 50.0 µM), 99.3% (active); in assay [4] (setting [7]), 13%; in assay [4] (setting [8]), 61%; in assay [4] (at 50.0 µM), 98.6% (active). The growth inhibition in assay [5] (setting [7]) is 62%; in assay [5] (setting [8]), 62%; in assay [5] (at 50.0 µM), 99.3% (active); in assay [6] (setting [7]), 41%; in assay [6] (setting [8]) it was 52%; in assay [6] (at 50.0 µM), 99.2% (active).
Turning to `C=CCOc1ccccc1C(OCC)OCC`, the growth inhibition is 8% in assay [1] (setting [7]); 74% (active) in assay [1] (setting [8]); 46.5% in assay [1] (at 50.0 µM); 7% in assay [2] (setting [7]); 35% in assay [2] (setting [8]); 23.3% in assay [2] (at 50.0 µM). Also, the growth inhibition is 8% in assay [3] (setting [7]); 76% (active) in assay [3] (setting [8]); 52.6% in assay [3] (at 50.0 µM); 11% in assay [4] (setting [7]); 32% in assay [4] (setting [8]); 7.75% in assay [4] (at 50.0 µM). The growth inhibition in assay [5] (setting [7]) was 7%; in assay [5] (setting [8]), 81% (active); in assay [5] (at 50.0 µM), 30.2%; in assay [6] (setting [7]), 0%; in assay [6] (setting [8]) it was 87% (active); in assay [6] (at 50.0 µM), 43.8%.
Take `COc1ccnc2c1C(=O)c1nc3ccccc3c3ccnc-2c13`: the growth inhibition was 14% in assay [1] (setting [7]); 89% (active) in assay [1] (setting [8]); 81.2% (active) in assay [1] (at 50.0 µM); -9% in assay [2] (setting [7]); 83% (active) in assay [2] (setting [8]); 79.8% (active) in assay [2] (at 50.0 µM). Further, the growth inhibition is 9% in assay [3] (setting [7]); 83% (active) in assay [3] (setting [8]); 81.5% (active) in assay [3] (at 50.0 µM); 2% in assay [4] (setting [7]); 88% (active) in assay [4] (setting [8]); 80.8% (active) in assay [4] (at 50.0 µM). Besides, the growth inhibition was -15% in assay [5] (setting [7]); 86% (active) in assay [5] (setting [8]); 81% (active) in assay [5] (at 50.0 µM); 23% in assay [6] (setting [7]); 92% (active) in assay [6] (setting [8]); -21.9% in assay [6] (at 50.0 µM).
As for `CC(C)(C)c1ccc2c(c1)C(O)(c1ccccc1)C1OC1(C(C)(C)C)C2=O` (configuration not stated), the growth inhibition is 10% in assay [1] (setting [7]); 85% (active) in assay [1] (setting [8]); 96.2% (active) in assay [1] (at 50.0 µM); 9% in assay [2] (setting [7]); 82% (active) in assay [2] (setting [8]); 94.5% (active) in assay [2] (at 50.0 µM). Also, the growth inhibition in assay [3] (setting [7]) is 16%; in assay [3] (setting [8]), 82% (active); in assay [3] (at 50.0 µM), 79.3% (active); in assay [4] (setting [7]), 4%; in assay [4] (setting [8]), 87% (active); in assay [4] (at 50.0 µM), 91.7% (active). For the same compound, the growth inhibition in assay [5] (setting [7]) is -3%; in assay [5] (setting [8]) it was 88% (active); in assay [5] (at 50.0 µM), 94.7% (active); in assay [6] (setting [7]), 31%; in assay [6] (setting [8]), 91% (active); in assay [6] (at 50.0 µM), 93.2% (active).
As for `COc1ccccc1/C=C(\NC(=O)c1ccccc1)c1nc2ccccc2[nH]1`, the growth inhibition in assay [1] (setting [7]) is 42%; in assay [1] (setting [8]), 96% (active); in assay [1] (at 50.0 µM), 97.8% (active); in assay [2] (setting [7]), 30%; in assay [2] (setting [8]), 98% (active); in assay [2] (at 50.0 µM) it was 95% (active). The growth inhibition in assay [3] (setting [7]) was 38%; in assay [3] (setting [8]) it was 99% (active); in assay [3] (at 50.0 µM), 96.4% (active); in assay [4] (setting [7]), 16%; in assay [4] (setting [8]) it was 74% (active); in assay [4] (at 50.0 µM), 95% (active). Moreover, the growth inhibition in assay [5] (setting [7]) is 3%; in assay [5] (setting [8]) it was 88% (active); in assay [5] (at 50.0 µM), 98% (active); in assay [6] (setting [7]), 21%; in assay [6] (setting [8]), 96% (active); in assay [6] (at 50.0 µM), 96.4% (active).
For the compound `CCCCCCCCCCCC[n+]1ccc(C#N)cc1`, the growth inhibition in assay [1] (setting [7]) was 27%; in assay [1] (setting [8]) it was 81% (active); in assay [1] (at 50.0 µM), 99.2% (active); in assay [2] (setting [7]), 30%; in assay [2] (setting [8]), 98% (active); in assay [2] (at 50.0 µM) it was 95.9% (active). Also, the growth inhibition in assay [3] (setting [7]) is 28%; in assay [3] (setting [8]), 97% (active); in assay [3] (at 50.0 µM), -5.4%; in assay [4] (setting [7]), 26%; in assay [4] (setting [8]), 78% (active); in assay [4] (at 50.0 µM) it was 84.4% (active). For the same compound, the growth inhibition in assay [5] (setting [7]) was 34%; in assay [5] (setting [8]), 92% (active); in assay [5] (at 50.0 µM) it was 47.8%; in assay [6] (setting [7]), 16%; in assay [6] (setting [8]) it was 92% (active); in assay [6] (at 50.0 µM) it was 99.5% (active).
